Laboratory results from ChEMBL document CHEMBL3988442, “University of Dundee, Small-Polar-MMV Screening Library” (2021).
In all, about 48,000 compounds went through this assay and about 13,000 (27%) showed an effect of 50% or more. The list shows a part of the results.

The compounds below were run on Wolbachia pipientis (assay: Anti-Wolbachia Cell-Based Screen). Settings: 5 µM.
Type: functional
Parameters: scale not given: in the data most compounds retested in dose-response had high values

SMILES | Percent Effect [%]
N#Cc1ccc(S(=O)(=O)NCCn2ccnc2)cc1Cl | -8.716
CS(=O)(=O)N1CCC2(CCCN(Cc3ccccn3)C2)C1.O=C(O)C(F)(F)F.O=C(O)C(F)(F)F (configuration not stated) | -1.492
CC[C@@H]1N(Cc2cccnc2)CCC[C@]12CCC(=O)N2C.O=C(O)C(F)(F)F.O=C(O)C(F)(F)F | 114.6
COCCNC(=O)[C@H]1CN2CCC1C[C@@H]2Cn1cc(C(C)(C)C)nn1 (some centres not stated) | -20.26
CCn1ccnc1CN1CCCN(C(=O)Cc2ccccc2C)CC1 | 129.6
Cc1cccc(CN2C[C@@H]3COC[C@]3(COCC(=O)N(C)C)C2)n1.O=C(O)C(F)(F)F.O=C(O)C(F)(F)F | 109.1
O=C(O)C(F)(F)F.c1ccc(-c2ncc3c(n2)C2(CCN(CC4CC4)C2)COC3)cc1 (configuration not stated) | 6.483
CC(C)(C)n1cc(C(=O)NCCCn2ccnc2)c2cccnc21 | 3.37
CC[C@@H]1N(Cc2ccncc2)CCC[C@]12CCC(=O)N2CCOC.O=C(O)C(F)(F)F.O=C(O)C(F)(F)F | 102.9
CNC(=O)[C@@H]1[C@H]2CNCCN2C[C@H]1c1ccccc1 | 84.83
COc1cccc(CCNCc2c(C)nn(C)c2N(C)C)c1 | -6.952
COCCN1C[C@@H]2OCCN(c3ccnc(N(C)C)n3)[C@@H]2C1 | 104.4
Cc1cnc(N2CCOC3(CCCN(CC(=O)N(C)C)C3)C2)nc1.O=C(O)C(F)(F)F.O=C(O)C(F)(F)F (configuration not stated) | -7.39
Cc1cccc(CN2CC[C@@H]3[C@@H]2CCN3C(=O)Cc2ccsc2)n1.O=C(O)C(F)(F)F.O=C(O)C(F)(F)F | 119.7
Cc1cccc(CN2C(=O)C[C@H]3[C@@H]2CCN3Cc2ccco2)n1.O=C(O)C(F)(F)F.O=C(O)C(F)(F)F | 95.2
Cc1cccc(-c2ncc(CNC(C)Cc3ccncc3)cn2)c1 (configuration not stated) | -2.738
O=C(CSc1ccccn1)N1CCN(CCO)[C@@H]2CS(=O)(=O)C[C@@H]21 | -2.402
Cc1cnc(N2CCC3(CC2)CN(Cc2cccs2)CCO3)nc1.O=C(O)C(F)(F)F.O=C(O)C(F)(F)F | 102.1
Cn1cc(CN2CCC[C@]3(C[C@@H](Oc4ccccn4)CO3)C2)cn1.O=C(O)C(F)(F)F.O=C(O)C(F)(F)F | 98.39
COCCN1CCO[C@H]2CCN(C(=O)c3ccnnc3)CC[C@@H]21.O=C(O)C(F)(F)F | -6.928
CCn1cc(CN2CCCN(C(=O)Cc3cccs3)CC2)cn1 | -6.845

SMILES | Percent Effect [%]
Cl.Cl.Cn1cc(C(=O)NCc2cncc3c2CCNC3)cn1 | 102.3
COc1cccc(CNC(C)Cn2cccn2)c1OC.Cl (configuration not stated) | 8.103
COCc1cncc2c1CCN(Cc1cccs1)C2.O=C(O)C(F)(F)F.O=C(O)C(F)(F)F | 82.87
O=C(NCC(=O)N1CCC2(CC1)OCCO2)c1ccoc1 | 92.23
CCOCC(=O)NC(C)Cc1ccccc1Br (configuration not stated) | -9.65
COc1cccc2c(=O)n(C3CCNCC3)cnc12 | 0.1861
N#Cc1ccc(N2CCC(OC3CCOCC3)CC2)cc1Cl | -7.664
CNCCc1nc2cc(F)ccc2[nH]1.Cl.Cl | -2.58
Cc1nc(CN2CCO[C@H]3CN(C(=O)c4ccncc4)C[C@H]32)cs1 | 6.304
CC(C)N1CCN(C)C2(CCN(C(=O)c3ccnnc3)CC2)C1=O | -6.646
CN(c1ncccc1C#N)C1CCN(CCc2ccccn2)CC1 | 3.648
CCOC(=O)N1CCCC2(CCCNC2)C1.Cl (configuration not stated) | -10.87
COCc1cn(C[C@H]2C[C@@H]3CCN2C[C@@H]3C(=O)N2CCOCC2)nn1 | -6.421
CCNC(=O)NC[C@H]1C[C@@H]2CCN1C[C@@H]2c1cc(-c2cccs2)nn1C | -4.515
Cc1ccc(N2CCC3(CCCN3Cc3ccn(C)n3)CC2)nn1.O=C(O)C(F)(F)F | 10.32
Cc1ncc2c(c1C(=O)O)CCN(c1ncc(F)cn1)C2.O=C(O)C(F)(F)F | -15.02
COc1ccc(CC(C)Nc2cccc(F)c2)cc1 (configuration not stated) | 103.5
O=C1NCCC12CN(CC1CC1)CC21CCNCC1 (configuration not stated) | -8.947
O=C([C@H]1C[C@H]2OCC[C@H]2N(Cc2ccncc2)C1)N1CCCCO1 | -15.5
CC(C)(C)c1cc(=O)[nH]c(C2(N)CCCC2)n1 | 3.211
Cc1cnc(N2CCOC3(CCCN(C)C3)C2)nc1.O=C(O)C(F)(F)F (configuration not stated) | -2.261

SMILES | Percent Effect [%]
Cn1cc(N2C(=O)CC[C@@H]3[C@H]2CCN3Cc2ccncc2)cn1.O=C(O)C(F)(F)F.O=C(O)C(F)(F)F | -8.311
CCN1CCN(c2cncc(Cl)n2)CC1 | 88.05
Cc1nc(CC(=O)N(C)C2CCCN(CCc3ccccc3)C2)cs1 (configuration not stated) | 10.74
CCn1ncc(CN2CCCC(C(=O)c3ccc(Cl)cc3)C2)c1C (configuration not stated) | -8.229
Cc1ncsc1CN1C[C@@H](OCc2ccncc2)[C@H]2OCCC[C@H]21.O=C(O)C(F)(F)F.O=C(O)C(F)(F)F | -3.825
Cl.O=C1NC2(CCNCC2)CC1c1ccccc1 (configuration not stated) | -38.6
Cc1ccc(CC(=O)N2CCN(CC(O)c3ccccc3)CC2)cn1 (configuration not stated) | -5.029
CCCN1CCN(C(=O)c2ccnc(N)c2)[C@H]2CS(=O)(=O)C[C@H]21 | -9.553
CC[C@H]1CN2CC[C@H]1C[C@@H]2CNCc1cccc(C#N)c1 | 6.24
CC(C)COC(=O)N1CCC2(CCNC2)C1.Cl (configuration not stated) | -11.51
O=C(C[C@@H]1COC[C@H]2CN(CC3CC3)C[C@@H]12)NCc1cccnc1.O=C(O)C(F)(F)F.O=C(O)C(F)(F)F | 86.58
Cc1cc(CN2C[C@@H]3CN(C(=O)c4ccsc4)CCO[C@@H]3C2)no1.O=C(O)C(F)(F)F | 15.19
O=C(O)C(F)(F)F.O=C(O)C(F)(F)F.O=C(O)C(F)(F)F.c1ccc(CN2CCOC3(CCN(c4ncccn4)CC3)C2)nc1 | -2.349
Cc1ncsc1CN1CC[C@H]2C[C@H](c3ccncn3)O[C@@H]2C1 | -3.058
O[C@@]1(CNCCCOc2cccnc2)CCCN2CCCC[C@@H]21 | -22.25
Cl.O=C(C1CCC1)N1CCC2(CCNCC2)C1 | -22.91
CCC(CC)C(=O)N1CCOC2(CNC2)C1 | -30.77
COCCN1CCN(c2ccc(C)nn2)Cc2ccc(C)nc21.O=C(O)C(F)(F)F.O=C(O)C(F)(F)F | 113.9
CCOC(C)c1noc(CN(C)C(=O)C2C(C)(C)C2(C)C)n1 (configuration not stated) | 12.97
O=C(CN1CCN(C(=O)Cc2ccc3c(c2)OCCO3)CC1)NC1CC1 | 5.479
CC(C)c1nc(N2CCN3CCCC3C2)c2cnn(C)c2n1 (configuration not stated) | 18.47

SMILES | Percent Effect [%]
Cc1csc(CN2C[C@@H]3CN(C)CCO[C@@H]3C2)n1 | 8.009
Cc1ccccc1-n1cc(C2=CCN(CCn3cc[nH]c3=O)CC2)cn1 | 20.16
Cc1cccc(CN2C[C@@H](NC(=O)C3CCC3)[C@H]3COC[C@H]32)n1 | 5.905
Cc1ccccc1CC(=O)N1CCN(C2CCOC2=O)CC1 (configuration not stated) | 5.646
O=C1O[C@@H]2CN(Cc3ccsc3)C[C@@H]2N1Cc1ccccn1 | -2.572
COc1cccc([C@@H]2CCN(Cc3ccc4ccccc4n3)C[C@H]2O)c1 | -2.697
Cc1cc(N(C)C)nc(N2CCCC2c2cccnc2)n1 (configuration not stated) | 6.252
CCc1cc(CN(C)C(=O)CN2CC(Cc3ccccc3)CC2=O)on1 (configuration not stated) | 4.825
CCOc1ccc(-c2cc(CCN)ccc2OC)cc1 | 7.711
CC(C)c1cc(C(=O)N2CCN(C)[C@@H]3CS(=O)(=O)C[C@@H]32)no1 | -18.46
CN(CCOCC1CC1)C(=O)Nc1ccc(C#N)c(Cl)c1 | 80.92
CNC(=O)CN1CC[C@H]2CN(C(=O)c3ccc(C)nc3)C[C@H]2C1.O=C(O)C(F)(F)F | -24.07
O=C(O)C(F)(F)F.O=C(O)C(F)(F)F.c1cncc(COCC2CC[C@H]3[C@H]2OCCN3Cc2ccoc2)c1 (some centres not stated) | 109.4
Cc1nc(COC[C@@H]2CC[C@H]3NCC[C@H]3O2)cs1.Cl.Cl | 12.23
CCN(CC)C(=O)C1CCC2(CCNCC2)CO1.Cl (configuration not stated) | 2.217
COc1ccc(Cl)cc1CC(=O)N1CCN(CC(C)O)CC1 (configuration not stated) | 112.2
CN(c1ncccc1C#N)C1CCN(Cc2ccncc2)CC1 | -9.884
CNS(=O)(=O)CC(=O)NC(C)Cc1cccc(Cl)c1 (configuration not stated) | -8.41
CCOCCN1CCO[C@H]2[C@H](OCc3ccccn3)CC[C@@H]21.O=C(O)C(F)(F)F.O=C(O)C(F)(F)F | 26.08
